High-throughput results from PubChem.
Only some compounds are listed: those with a hit (about 2.7% of all), similar ones and a draw of the others.
TrxR1 substrate: rat thioredoxin reductase 1 substrate activity; O89049; purified TrxR1 substrate turnover, NADPH consumption readout; Potency, µM (top dose mostly 114 µM), without a hit: top-dose activity change, negative = substrate turnover; 0.01% of 390,000 active; AID 588456; further: on the % scale 0 is the no-effect control and ±100 the full control effect; nearly all actives have a fitted effect of over 50% in size
Target sequence (O89049 whole entry, looked up): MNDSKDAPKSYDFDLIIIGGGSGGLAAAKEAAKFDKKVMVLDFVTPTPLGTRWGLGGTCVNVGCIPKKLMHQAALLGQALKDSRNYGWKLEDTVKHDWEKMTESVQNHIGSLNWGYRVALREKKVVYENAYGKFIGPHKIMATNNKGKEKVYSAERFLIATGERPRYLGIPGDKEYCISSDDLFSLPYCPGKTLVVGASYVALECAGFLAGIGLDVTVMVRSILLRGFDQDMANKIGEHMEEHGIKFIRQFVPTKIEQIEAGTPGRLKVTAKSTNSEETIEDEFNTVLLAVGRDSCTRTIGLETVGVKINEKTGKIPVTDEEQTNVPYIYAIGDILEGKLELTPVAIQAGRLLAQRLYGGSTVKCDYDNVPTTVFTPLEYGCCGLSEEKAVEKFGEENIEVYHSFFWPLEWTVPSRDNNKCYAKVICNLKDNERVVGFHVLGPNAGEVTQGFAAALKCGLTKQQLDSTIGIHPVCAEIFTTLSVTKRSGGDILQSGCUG
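Rat TrxR1, dispensed at 90 nM, was prereduced with 400 uM NADPH (final) for 5 min at ~22 deg C, then incubated with compound 15 min before 400 uM selenite. A first-read NADPH fluorescence drop versus no-compound background flagged substrates.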
mIDH1 inhibitor: inhibitors of human mutant IDH1 R132H. O75874. IDH1-R132H enzyme, NADPH consumption, diaphorase/resazurin fluorescence. Potency, µM (highest dose often 76.6 µM), inactives show at the highest dose activity change, negative = inhibition, actives largely listed as inhibitors. 0.093% of 390,000 active. AID 602179; further: on the % scale 0 is the no-effect control and ±100 the full control effect; nearly all actives have a fitted effect of over 65% in size
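IDH1-R132H (0.5 ug/mL) preincubated 30 min with compound, then NADPH (0.016 mM) and alpha-KG (2 mM) added; 80 min at RT, pH 7.5. Remaining NADPH coupled via diaphorase/resazurin to fluorescence (540/590 nm); concentration-response curves normalized to no-enzyme control.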
GLP1R inv ag: GLP-1 receptor (human) inverse agonism; P43220; HEK293 GLP-1R CRE-luciferase, luminescence, 24 h; GLP-1R form is constitutively active; Potency, µM (doses to about 38.3 µM), inactives show top-dose activity change, negative = inhibition, actives largely listed as inhibitors; 1.6% of 410,000 active; AID 624417; further: on the % scale 0 is the no-effect control and ±100 the full control effect; nearly all actives have a fitted effect of over 55% in size
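qHTS in 1536-well format: reporter HEK293 cells expressing constitutive GLP-1R activity in DMEM + 10% Nu serum, 24 hr with compounds at 37 deg C, luminescence read after 12 min with detection reagent.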
TrxR1 inh: blocks rat thioredoxin reductase 1. O89049. recombinant rTrxR1, NADPH fluorescence consumption, selenite substrate. Potency, µM (top dose mostly 114 µM), for the others: top-dose activity change, negative = inhibition, usual class: inhibitors. 1% of 390,000 active. AID 588453; further: on the % scale 0 is the no-effect control and ±100 the full control effect; nearly all actives have a fitted effect of over 65% in size
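Rat TrxR1 (90 nM in the dispensed reagent) was pre-reduced with 400 uM NADPH for 5 min at room temperature, then incubated with compound for 15 min. After 400 uM selenite was added, NADPH fluorescence (Ex 340/Em 450 nm) was followed for 8 min.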
GLP-1R agonist: GLP-1 receptor (human) agonism | 0.007% of 380,000 active | HEK293 GLP-1R CRE-luciferase, luminescence, 4-6 h; cells express a hypersensitive GLP-1R form | Potency, µM (top dose mostly 45.6 µM), for the others: at the top dose activation, actives largely listed as activators; further: % of control where 0% means no effect
HEK293 tox: cytotoxicity counter-screen for GLP-1 receptor inverse agonists. HEK293 cAMP-luciferase reporter cells, luminescence, 24 h. Potency, µM (titrated, usually from 38.3 µM), without a hit: at the highest dose activity change, negative = inhibition, usual class: inhibitors. 0.13% of 410,000 active. AID 624418;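 further: loss of luciferase light is scored as toxicity; on the % scale 0 is the no-effect control and ±100 the full control effect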
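Compound-treated cells are incubated 24 hr at 37 deg C under 5% CO2 after a 12 hour attachment period, then luciferase detection reagent is added and luminescence is measured following 12 min at room temperature; lowered signal indicates toxicity.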
* hit, by the source's call; ? = inconclusive; . = no result given; ! = repeats disagree; [ ] = another dose, or the depositor's remark. The call rests on the fitted dose curve; in most records, active means well fitted curve in the direction sought with a large enough effect; inconclusive means small, poorly fitted or top-dose-only effect, or another doubt; inactive means no such curve, though single readings can be large; an effect the other way counts as inactive or inconclusive. Potency means the concentration at half of the fitted maximal effect.

SMILES | TrxR1 substrate | mIDH1 inhibitor | GLP1R inv ag | TrxR1 inh | GLP-1R agonist | HEK293 tox
Cc1oc(-c2ccc(C(=O)Nc3cccc(C(F)(F)F)c3)cc2)nc1CSc1ccccc1 | 4% | 19% | 2.2µM* | 10% | . | -22%
CC(C)c1nnc(NC(=O)c2ccc3c(c2)OCO3)s1 | 0% | 2% | 1.1µM* | -4% | -1% | -10%
Cc1cc(C)cc(C(=O)NC(=S)Nc2cccnc2)c1 | 4% | 0% | ? | 45µM* | 2% | ?
COc1ccc(C(=O)c2c3ccccc3[n+]([O-])n2Cc2ccc(C(N)=O)cc2)cc1 | 5%[57.1 µM] | -11% | 27% | 10%[57.1 µM] | 7% | -36%
CC1Cc2ccccc2N1C(=O)CSc1nc2ccc(NC(=O)COc3ccccc3)cc2s1 (configuration not stated) | 2% | -5% | ? | 19% | . | 6%
Cc1cccc(NC(=O)C2CC(=O)n3cnnc3S2)c1 (configuration not stated) | -3% | -6% | 23% | 7.1µM* | -9% | 4%
O=C(c1ccc2c3c(cccc13)CC2)C1CCCN(Cc2cccnc2)C1 (configuration not stated) | 28% | 15% | ? | 13% | 21% | 7%
CN(C)c1ccc(C(=O)C(O)c2ccccc2Cl)cc1 (configuration not stated) | -7% | -5% | -27% | -7% | 17% | -2%
O=C(O)c1ccccc1-c1ccccc1C(=O)NNc1ccccc1 | -3% | -1% | 2.2µM* | -1% | -3% | -8%
COc1cccc(-c2nn(C)c3sc(C(=O)NCc4ccc(C)o4)cc23)c1 | 32% | -1% | ? | 32µM* | 7% | -20%
O=C(/C=C/c1cccnc1)c1ccc(O)cc1 | 4% | 11% | -8% | -11% | -2% | -20%
Cc1ccc(C(=O)O)cc1NC(=S)NC(=O)c1ccc(-c2ccccc2)cc1 | 1% | -2% | 4% | 40µM* | 18% | 0%
CC(=O)CCS(=O)(=O)c1ccc(NC(C)=O)cc1 | 12% | 1% | 6% | 40µM* | -15% | 4%
CC(=O)C1=CCC(c2ccccc2)N(Cc2ccccc2)C1 (configuration not stated) | . | . | ? | . | . | -18%
Cc1ccc2c(=O)c(C(=O)c3ccc(F)cc3)cn(CC(=O)NCc3ccccc3Cl)c2n1 | 6% | 2% | 3% | 33% | . | 0%
Cc1ccc(Oc2c(C(F)(F)F)oc3c(CN4CCCCC4C)c(O)ccc3c2=O)cc1 (configuration not stated) | 2% | 0% | 10% | -3% | . | 2%
COc1ccccc1C1CC(c2ccccc2)=NN1C(=O)c1ccccc1 (configuration not stated) | 6% | 0% | 8.9µM* | 36% | -4% | ?
Cc1ccc(C(=O)NCC(c2ccco2)N2CCc3ccccc3C2)cc1 (configuration not stated) | -12% | 1% | ? | 1% | 1% | 11%
COCC(=O)OCC(=O)N1N=C(c2ccc(Cl)cc2)CC1c1ccco1 (configuration not stated) | 5%[57.1 µM] | 17% | -9% | 11%[57.1 µM] | 10% | 3%
Cc1ccc(N2C(=O)CC(N(O)C3CC(=O)N(c4ccc(C)cc4)C3=O)C2=O)cc1 (configuration not stated) | 2%[57.1 µM] | 6% | 4% | ? | -1% | 0%
Cc1ccc(N2C(=O)N(CC(=O)Nc3ccc(C)c(C)c3)C(=O)C2C)cc1 (configuration not stated) | -12% | 0% | 10µM* | -7% | -8% | -5%
CCCCCCCCCCCCCCCCCCN(CCCCCCCCCCCCCCCCCC)c1ccc(/C=C/c2ccc(C=O)cc2)cc1 | 6% | . | . | 15% | . | .
COc1ccc2c(c1)c1c(c(=O)n(CCc3ccccc3)c(=O)n1Cc1cccc(F)c1)n2C | 9% | 19% | 9% | 21% | 0% | 3%
CC(=O)c1cccc(NC(=O)c2cnn(-c3cccc(C)c3)c2-n2cccc2)c1 | 2%[57.1 µM] | 2% | 1% | 15%[57.1 µM] | . | -2%
O=C(Nc1ccc(F)cc1)c1nc(S(=O)(=O)Cc2ccccc2)ncc1Cl | 1% | 6% | ? | 3.5µM* | -6% | ?
SMILES | TrxR1 substrate | mIDH1 inhibitor | GLP1R inv ag | TrxR1 inh | GLP-1R agonist | HEK293 tox
O=C1c2ccsc2SCCN1Cc1c(F)cccc1Cl | -1% | 13% | 13µM* | 12% | 13% | 1%
COc1ccc(C)cc1S(=O)(=O)Nc1ccc(F)c(Cl)c1 | 13%[57.1 µM] | 2% | 10µM* | 10%[57.1 µM] | -3% | -8%
O=C(CSc1ccc(Cl)cc1)N1CCN(c2c(Cl)cccc2[N+](=O)[O-])CC1 | ? | 3% | 2.8µM* | ? | 1% | -13%
Cc1ccc(OCCCCN2CCC(C)CC2)c(Br)c1 | -5% | 11% | 0% | -6% | 9% | ?
Cc1cccc(Cn2ncc(Cl)c(Cl)c2=O)c1 | -7% | 5% | -7% | 50µM* | -24% | ?
CCCCc1c(C)[nH]c2c(OC)cccc2c1=S | 23% | . | . | -23% | . | .
COc1ccc(OC)c(-c2nnc3n2N=C(c2ccc(OC(F)F)c(OCC4CC4)c2)CS3)c1 | 1% | . | . | 13% | ? | .
CC1=C(C#N)c2nc(N)c(C#N)c(C)c2/C1=C\c1ccc(OCC(=O)O)c(Cl)c1 | 10% | ? | -3% | 50µM* | 7% | -5%
O=C(C[n+]1cccc2cc(Cl)ccc21)c1ccc(I)cc1 | -2% | . | . | 2% | . | .
Cc1cccc(CS(=O)(=O)c2ncc(Cl)c(C(=O)Nc3nc4ccc(F)cc4s3)n2)c1 | 5% | 16% | -1% | 3.2µM* | . | 4%
COc1ccc2nc3cccc(OC)c3nc2c1 | -5% | 5% | 43% | 18% | ? | 1%
O=C(/C=C/Sc1ccccc1)c1ccc(Cl)cc1 | -5% | 10% | 0% | 40µM* | -15% | -35%
CCN(CC)S(=O)(=O)c1cccc(C(=O)Nc2sc3c(c2C#N)CCC(C)C3)c1 (configuration not stated) | 0% | 11% | 4% | -4% | -2% | -6%
Cc1ccc(CNC(=O)Cn2cc(S(=O)(=O)Cc3cccc(Cl)c3)c3ccccc32)cc1 | -3% | -5% | -1% | 21% | . | 3%
O=[N+]([O-])c1cc(Cl)cc(/C=N/NC(=S)Nc2ccc(S(=O)(=O)N3CCOCC3)cc2)c1O | -7% | ? | ? | 79µM* | -3% | -28%
